Results filed as inconclusive are left out. Calls of active or inactive are those of the source. Unless noted, calls come from the whole dose curve; as a rule, active = well fitted curve in the direction sought with a large enough effect in the repeat runs; inconclusive = weak or mixed curves; inactive = no such curve, though single readings can be large; an effect the other way counts as inactive or inconclusive.
How the values were obtained:
[1] = qHTS assay to identify small molecule antagonists of the glucocorticoid receptor (GR) signaling pathway - cell viability counter screen (AID 720693); note: nearly all actives have a fitted effect of over 55% in size
[2] = qHTS assay for identifying genotoxic compounds that show differential cytotoxicity against isogenic chicken DT40 cell lines with known DNA damage response pathways - wild type cell line (AID 743012); note: nearly all actives have a fitted effect of over 60% in size; note: potency is the fitted concentration of half-maximal effect
Procedure, shortened: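 CellTiter-Glo luminescence readout of viability in wild type DT40 cells after 40 h compound exposure at 37 C/5% CO2; 300 cells/well; reagent incubated 30 min at room temperature before reading.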

[3] = qHTS assay for identifying genotoxic compounds that show differential cytotoxicity against isogenic chicken DT40 cell lines with known DNA damage response pathways - Rev3 mutant cell line (AID 743014); note: nearly all actives have a fitted effect of over 55% in size; note: potency is the fitted concentration of half-maximal effect
[4] = qHTS assay for identifying genotoxic compounds that show differential cytotoxicity against isogenic chicken DT40 cell lines with known DNA damage response pathways - Rad54/Ku70 mutant cell line (AID 743015); note: nearly all actives have a fitted effect of over 60% in size; note: potency is the fitted concentration of half-maximal effect
[5] = qHTS assay to identify small molecule antagonists of the androgen receptor (AR) signaling pathway - cell viability counter screen (AID 743033; note: nearly all actives have a fitted effect of over 45% in size)
[6] = qHTS assay to identify small molecule antagonists of the androgen receptor (AR) signaling pathway using the MDA cell line - cell viability counter screen (AID 743041; note: nearly all actives have a fitted effect of over 45% in size)
Procedure, shortened: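 Viability read by CellTiter-Fluor fluorescence in the same wells as the antagonist screen, added after 15.5 h of a 16 h, 37C exposure. Human breast carcinoma MDA-kb2 AR-luc cells, compounds co-dosed with agonist R1881.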

[7] = qHTS assay to identify small molecule antagonists of the thyroid receptor (TR) signaling pathway - cell viability counter screen (AID 743064); note: nearly all actives have a fitted effect of over 50% in size
Procedure, shortened: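 Fluorescence from CellTiter-Fluor, added after 23.5 h exposure at 37 °C, reported viability of GH3.TRE-Luc cells co-treated with compound and 1 nM T3. Measured in the same wells as the luciferase TR readout.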

[8] = molecular target: Estrogen receptor (Homo sapiens) (UniProt P03372); test: qHTS assay to identify small molecule antagonists of the estrogen receptor alpha (ER-alpha) signaling pathway (AID 743069; active = well fitted curve in the direction sought with a large enough effect in the signal ratio in the repeat runs, not every such curve was filed as active; the % refers to the signal ratio)
Procedure, shortened: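 Antagonist mode: compounds in DMSO were co-added with 17beta-estradiol to ER-alpha-bla HEK293 cells (2% charcoal-stripped serum) and left 18 h at 37C. Reporter inhibition was measured as FRET fluorescence after 2 h LiveBLAzer substrate at room temperature.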

[9] = qHTS assay to identify small molecule antagonists of the estrogen receptor alpha (ER-alpha) signaling pathway - cell viability counter screen (AID 743074; calls by dose curve;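 note: HEK293 cells carrying ER-alpha-UAS-bla reporter stimulated with 17beta-estradiol; nearly all actives have a fitted effect of over 45% in size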)
[10] = molecular target: Estrogen receptor (Homo sapiens) (UniProt P03372); test: qHTS assay to identify small molecule agonists of the estrogen receptor alpha (ER-alpha) signaling pathway (AID 743075; calls by dose curve;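 note: HEK293 GripTite cells with ER-alpha and UAS-driven beta-lactamase reporter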)
[11] = molecular target: Estrogen receptor (Homo sapiens) (UniProt P03372); test: qHTS assay to identify small molecule agonists of the estrogen receptor alpha (ER-alpha) signaling pathway using the BG1 cell line (AID 743079); note: nearly all actives have a fitted effect of over 20% in size; note: potency is the fitted concentration of half-maximal effect
[12] = qHTS assay to identify small molecule antagonists of the estrogen receptor alpha (ER-alpha) signaling pathway using the BG1 cell line (AID 743080; calls by dose curve;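 note: BG1 cells stimulated with 17beta-estradiol alongside compound; series mostly up to about 70 µM; nearly all actives have a fitted effect of over 25% in size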)
Procedure, shortened: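 BG1Luc4E2, endogenous ER-alpha, 4xERE-luc; 5 d charcoal-stripped FBS, phenol red free; 24 h plating; cpd + 17beta-estradiol 21.5 h, 37 C/5% CO2; CellTiter-Fluor viability 30 min, then ONE-Glo luciferase 30 min RT.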

[13] = qHTS assay to identify small molecule antagonists of the estrogen receptor alpha (ER-alpha) signaling pathway using the BG1 cell line - cell viability counter screen (AID 743081);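 note: compound given together with 17beta-estradiol as the ER stimulus; series mostly up to about 70 µM; nearly all actives have a fitted effect of over 45% in size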
Aromatase (Homo sapiens) = Aromatase (Homo sapiens) (UniProt P11511); test: qHTS assay to identify aromatase inhibitors (AID 743083); note: nearly all actives have a fitted effect of over 55% in size; note: potency is the fitted concentration of half-maximal effect
[14] = qHTS assay to identify aromatase inhibitors - cell viability counter screen (AID 743084);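 note: cells stimulated with testosterone during compound exposure; nearly all actives have a fitted effect of over 55% in size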
[15] = qHTS assay to identify small molecule antagonists of the thyroid receptor (TR) signaling pathway (AID 743065)
Procedure, shortened: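 Antagonism measured as loss of luciferase signal in GH3 cells stably carrying a TRE-luciferase reporter, co-treated with compound and T3 (1 nM final) for 23.5 h at 37 C. Viability was read in the same well by CellTiter-Fluor.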

[16] = test system: thyroid hormone receptor (rat, GH3 cells); test: qHTS assay to identify small molecule agonists of the thyroid receptor (TR) signaling pathway (AID 743066; calls by dose curve)
[17] = molecular target: Androgen receptor (Homo sapiens) (UniProt P10275); test: qHTS assay to identify small molecule antagonists of the androgen receptor (AR) signaling pathway (AID 743035; active = well fitted inhibition curve with a large enough effect in the signal ratio in the repeat runs, not every such curve was filed as active; the % refers to the signal ratio)
Procedure, shortened: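 AR-bla HEK293 reporter cells; 4 h settle at 37C/5% CO2; compound + R1881 agonist, 16 h at 37C; LiveBLAzer B/G FRET substrate 2 h RT; fluorescence intensity read. qHTS format.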

[18] = molecular target: Androgen receptor (Homo sapiens) (UniProt P10275); test: qHTS assay to identify small molecule agonists of the androgen receptor (AR) signaling pathway (AID 743036; active = well fitted activation curve with a large enough effect in the signal ratio in the repeat runs, with a control signal flat, not every such curve was filed as active; the % refers to the signal ratio)
Procedure, shortened: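 Fluorescence from a beta-lactamase FRET substrate served as read-out in AR-UAS-bla GripTite HEK293 cells. Cells were treated with DMSO-dissolved compounds for 16 h at 37C, then with LiveBLAzer B/G substrate for 2 h at room temperature.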

[19] = molecular target: Androgen receptor (Homo sapiens) (UniProt P10275); test: qHTS assay to identify small molecule agonists of the androgen receptor (AR) signaling pathway using the MDA cell line (AID 743040; note: nearly all actives have a fitted effect of over 20% in size)
Procedure, shortened: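 Luciferase agonist assay: 16 h compound exposure at 37C without CO2 in MDA-kb2 AR-luc cells, whose MMTV promoter responds to both AR and GR. Luminescence measured after 30 min room-temperature incubation with ONE-Glo.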

Measured: Potency

Aromatase (Homo sapiens), sequence (P11511 whole entry, looked up): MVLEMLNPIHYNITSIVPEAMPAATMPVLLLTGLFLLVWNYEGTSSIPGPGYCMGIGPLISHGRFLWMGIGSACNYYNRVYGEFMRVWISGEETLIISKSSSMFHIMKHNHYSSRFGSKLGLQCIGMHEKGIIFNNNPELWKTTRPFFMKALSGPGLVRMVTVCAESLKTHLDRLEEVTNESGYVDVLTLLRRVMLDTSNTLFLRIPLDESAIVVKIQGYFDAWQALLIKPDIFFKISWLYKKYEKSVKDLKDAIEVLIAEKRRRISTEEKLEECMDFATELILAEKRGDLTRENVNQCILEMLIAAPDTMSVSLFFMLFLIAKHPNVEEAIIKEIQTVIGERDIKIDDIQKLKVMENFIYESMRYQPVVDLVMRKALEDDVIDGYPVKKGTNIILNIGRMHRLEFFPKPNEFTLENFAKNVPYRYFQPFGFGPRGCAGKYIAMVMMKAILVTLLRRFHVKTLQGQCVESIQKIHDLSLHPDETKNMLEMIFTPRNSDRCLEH
Estrogen receptor (Homo sapiens), sequence (P03372 whole entry, looked up): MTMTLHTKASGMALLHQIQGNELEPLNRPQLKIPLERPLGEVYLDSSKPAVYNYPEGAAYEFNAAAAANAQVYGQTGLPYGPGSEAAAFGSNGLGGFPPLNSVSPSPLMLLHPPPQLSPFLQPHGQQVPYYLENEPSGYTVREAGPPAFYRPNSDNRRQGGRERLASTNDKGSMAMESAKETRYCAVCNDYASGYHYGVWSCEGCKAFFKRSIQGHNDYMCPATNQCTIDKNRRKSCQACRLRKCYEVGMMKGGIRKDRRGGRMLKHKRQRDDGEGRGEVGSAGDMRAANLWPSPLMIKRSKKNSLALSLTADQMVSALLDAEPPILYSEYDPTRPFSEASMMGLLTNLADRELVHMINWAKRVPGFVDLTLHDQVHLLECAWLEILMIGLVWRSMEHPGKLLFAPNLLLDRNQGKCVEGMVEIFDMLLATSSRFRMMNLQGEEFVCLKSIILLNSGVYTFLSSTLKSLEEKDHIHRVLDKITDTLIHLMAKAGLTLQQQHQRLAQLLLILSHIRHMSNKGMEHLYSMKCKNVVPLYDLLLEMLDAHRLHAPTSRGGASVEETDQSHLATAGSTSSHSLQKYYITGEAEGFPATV
Androgen receptor (Homo sapiens), sequence (P10275 whole entry, looked up): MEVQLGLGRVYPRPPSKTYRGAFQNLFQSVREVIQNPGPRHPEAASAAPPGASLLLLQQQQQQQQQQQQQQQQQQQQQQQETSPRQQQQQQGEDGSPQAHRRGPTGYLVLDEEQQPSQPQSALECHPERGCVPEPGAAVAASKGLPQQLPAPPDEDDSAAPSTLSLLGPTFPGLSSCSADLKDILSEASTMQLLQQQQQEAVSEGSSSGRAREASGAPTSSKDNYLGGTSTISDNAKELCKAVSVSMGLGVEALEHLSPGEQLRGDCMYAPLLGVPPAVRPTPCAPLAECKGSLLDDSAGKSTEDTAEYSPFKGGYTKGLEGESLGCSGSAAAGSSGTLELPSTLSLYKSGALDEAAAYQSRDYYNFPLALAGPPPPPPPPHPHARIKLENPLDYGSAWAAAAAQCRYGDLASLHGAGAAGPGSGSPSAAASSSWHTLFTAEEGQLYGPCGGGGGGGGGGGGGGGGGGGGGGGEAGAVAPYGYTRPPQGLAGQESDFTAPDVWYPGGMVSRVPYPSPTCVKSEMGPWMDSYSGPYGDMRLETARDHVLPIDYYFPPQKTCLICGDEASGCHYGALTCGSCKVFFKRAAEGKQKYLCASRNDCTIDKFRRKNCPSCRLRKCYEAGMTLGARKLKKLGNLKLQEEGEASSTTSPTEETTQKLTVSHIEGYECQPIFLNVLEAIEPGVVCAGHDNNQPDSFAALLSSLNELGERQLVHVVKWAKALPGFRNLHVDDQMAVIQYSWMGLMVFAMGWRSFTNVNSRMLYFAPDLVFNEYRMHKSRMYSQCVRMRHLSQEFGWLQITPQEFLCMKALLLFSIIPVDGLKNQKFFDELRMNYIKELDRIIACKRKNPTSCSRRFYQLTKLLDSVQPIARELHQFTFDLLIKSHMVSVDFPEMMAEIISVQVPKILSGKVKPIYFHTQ

CCCCN1C(=O)c2ccccc2C1=O
not listed: [15] | [16] | [17] | [18] | [19]
inactive: all other assays above

CCCC[O][Al]([O]CCCC)[O]CCCC
inactive: [1] | [2] | [3] | [4] | [5] | [7] | [9] | [13] | Aromatase (Homo sapiens) | [14]

CC(=O)SC[C@@H](C)C(=O)N1CCC[C@H]1C(=O)N[C@@H](Cc1ccccc1)C(=O)O
not listed: [6] | [15] | [16] | [17] | [18] | [19]
inactive: all other assays above

C/C=C(\C)C(=O)OC/C=C(\C)CCC=C(C)C
not listed: [5] | [7] | [17] | [18] | [19]
inactive: all other assays above

Cc1ccc(O)c(C(=O)c2ccccc2)c1
active: Aromatase (Homo sapiens) 55 µM
not listed: [5] | [8] | [10] | [11] | [12] | [14]
inactive: all other assays above

Cc1ccccc1OCC(=O)O
not listed: [5] | [7] | [17] | [18] | [19]
inactive: all other assays above

CC(C)(O)c1ccc(C(C)(C)O)cc1
not listed: [6] | [7] | [17] | [18] | [19]
inactive: all other assays above

COC(=O)c1ccc(C(=O)O)cc1
not listed: [5] | [17] | [18] | [19]
inactive: all other assays above

COC(=O)c1c(C)cc(O)c(C)c1O
inactive: [1] | [5] | [7] | [15] | [9] | [12] | [13] | Aromatase (Homo sapiens) | [14]
active: [2] 61.1 µM | [3] 54.5 µM | [4] 61.1 µM | [11] 68.6 µM

O=C(CCBr)N1CCN(C(=O)CCBr)CC1
not listed: [5] | [17] | [18] | [19]
inactive: all other assays above

CC(C)OC(=O)C(C(=O)OC(C)C)=C1SC=CS1
active: [2] 23.7 µM | [3] 26.6 µM | [4] 23.7 µM
not listed: [5] | [7] | [8] | [10] | [11] | [12] | [17]
inactive: all other assays above

O=P(O)(O)C(O)(Cc1cccnc1)P(=O)(O)O
not listed: [5] | [17] | [18] | [19]
inactive: all other assays above

Clc1cc(Cl)c(Cl)c(Cl)c1Cl
not listed: [6] | [7] | [17] | [18] | [19]
inactive: all other assays above

CC(C)(C)OC=O
not listed: [6] | [8] | [10] | [11] | [12] | [17] | [18] | [19]
inactive: all other assays above

C=CC(=O)CC
inactive: [1] | [2] | [3] | [4] | [6] | [7] | [16] | [9] | [13] | Aromatase (Homo sapiens) | [14]

CCCCCCCCCCCC(C)=O
active: [11] 17.2 µM
not listed: [6] | [7] | [10] | [15] | [16] | [17] | [18] | [19]
inactive: all other assays above

CC(C)c1cc(C(C)C)cc(C(C)C)c1
not listed: [5] | [15] | [16] | [17] | [18] | [19]
inactive: all other assays above

NC(=O)CC[C@@H](N)C(=O)O
not listed: [6] | [8] | [10] | [11] | [12] | [17] | [18] | [19]
inactive: all other assays above

Reference: PubChem BioAssay (Tox21)
